Shown are actives, neighbours in structure and some others; about 4.2% of the full set was active somewhere.
D1 PAM: potentiators of human D1 dopamine receptor. P21728. HEK293 TREx D1 cells, calcium flux, dopamine EC20 potentiation. potentiation, % at 10 µM. hit rate 0.036% among 360,000; in the data active = potentiation above about 30%; note: 0% is about no effect
Target sequence (P21728 whole entry, looked up): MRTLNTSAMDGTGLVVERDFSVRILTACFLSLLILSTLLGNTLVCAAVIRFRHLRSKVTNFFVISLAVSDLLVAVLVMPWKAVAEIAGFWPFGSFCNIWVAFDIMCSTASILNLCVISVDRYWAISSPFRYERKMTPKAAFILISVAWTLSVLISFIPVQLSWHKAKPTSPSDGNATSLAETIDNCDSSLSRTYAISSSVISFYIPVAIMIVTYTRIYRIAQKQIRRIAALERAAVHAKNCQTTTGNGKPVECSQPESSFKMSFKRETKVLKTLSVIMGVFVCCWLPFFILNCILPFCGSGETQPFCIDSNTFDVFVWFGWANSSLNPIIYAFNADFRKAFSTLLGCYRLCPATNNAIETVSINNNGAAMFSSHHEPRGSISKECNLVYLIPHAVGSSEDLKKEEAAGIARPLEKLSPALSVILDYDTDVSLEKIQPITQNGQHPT
TRPV1 agonist: agonists of human vanilloid receptor 1 (TRPV1); activation, % at 8.33 µM; TRPV1-expressing cells, Fluo-8 calcium influx, agonist mode; AID 540275; Q8NER1; hit rate 0.19% among 320,000; in the data active = activation above about 80%; inconclusive = between about 30% and that limit; note: 0% is about no effect
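TRPV1-expressing cells were cultured overnight at 35.5C and loaded with Fluo-8 calcium dye for 40 to 90 min at room temperature. After a 10 s baseline, compound was added and calcium influx was read kinetically for 3 min (ex 480/em 520 nm).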
D1 ag: human D1 receptor agonism; P21728; HEK293 T-REx D1 cells, calcium flux, agonist mode; activation, % at 2 µM; hit rate 1% among 360,000; AID 504660; in the data active = activation above about 30%; note: 0% is about no effect
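Tetracycline-induced HEK293 TREx D1 cells, force-coupled to calcium signalling, were dye-loaded with a no-wash calcium kit. Compound was pin-added after a 10 s baseline. Fluorescence was read kinetically at 1 cycle/s for 180 s, with calcium rises flagged as agonism.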
D1 antag: antagonists of human D1 dopamine receptor | AID 504652 | HEK293 TREx D1 cells, calcium flux, dopamine EC80; hits give low values | activity change, negative = inhibition, % at 10 µM | hit rate 3.2% among 360,000 | P21728; in the data active = activity change below about -30%; note: % is set by controls: 0 for no effect and ±100 for the full control effect
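Calcium flux readout: force-coupled, inducible Hek293 Trex D1 line, cells induced overnight at 30 C with tetracycline, dye-loaded 30–90 min at RT. Antagonism scored against EC80 dopamine challenge given 180 s after compound.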
TRPV1 potentiator: enhances activation of the human vanilloid receptor TRPV1. Q8NER1. TRPV1-expressing cells, Fluo-8 calcium influx, capsaicin EC20 potentiation. potentiation, % at 8.33 µM. hit rate 0.02% among 320,000; in the data active = potentiation above about 80%; inconclusive = between about 30% and that limit; note: 0% is about no effect
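TRPV1-expressing cells were cultured overnight at 35.5C and loaded with Fluo-8 calcium dye for 40 to 90 min at room temperature. After a 10 s baseline, compound was added and calcium influx was read kinetically for 3 min (ex 480/em 520 nm).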
* = called active by the depositor; u = inconclusive; x = no result given.

SMILES	D1 PAM	TRPV1 agonist	D1 ag	D1 antag	TRPV1 potentiator
Clc1ccc2c(c1)-c1c(cnc3cc(-c4ccccc4)nn13)CO2	-4	x	0	-9	x
Cn1c(=O)c2c(-c3ccccc3)n3c(c2n(C)c1=O)C(c1ccco1)Nc1ccccc1-3 (stereo not given)	2	x	1	-31*	x
COc1cc(/C=C(\C#N)c2nc3ccccc3[nH]2)ccc1OCc1cccc(C(F)(F)F)c1	-2	x	0	17	x
CN1CCc2cc(O)c(O)cc2C(c2ccccc2)C1 (stereo not given)	-7	1	0	-88*	-4
Cc1ccc(NC(=O)Cn2c(=O)n(-c3ccc(CC(=O)NCC4CCCO4)cc3)c(=O)c3ccccc32)cc1 (stereo not given)	0	x	0	6	x
COc1ccc(-c2cc(C)no2)cc1S(=O)(=O)NCC1CCN(Cc2cc(C)ccc2C)CC1	-6	2	15	0	5
CC1CCCN(c2ccc(C(=O)Nc3cccnc3)cc2[N+](=O)[O-])C1 (stereo not given)	-4	87*	-1	-20	-3
COc1ccc2oc(C(=O)N3CCN(c4ncccn4)CC3)c(C)c2c1	3	7	7	4	-13
COc1ccc(CCNC(=O)C2(C)CCC(=O)N2Cc2ccc3c(c2)OCO3)cc1OC (stereo not given)	0	1	2	-1	-6
CC(=O)N1CCCc2cc(S(=O)(=O)N3CCCC(C(=O)Nc4ccc(F)cc4F)C3)ccc21 (stereo not given)	-3	x	2	-8	x
Cc1nc2ccn(Cc3ccco3)c(=O)c2cc1C(=O)NCc1ccccc1F	1	x	4	3	x
O=C(COc1ccc2c(-c3ccccc3)cc(=O)oc2c1)Nc1cccnc1	-10	-1	20	-33*	-1
CCCNC(=O)c1onc(CSc2ccccn2)c1C(=O)NCCC	1	25	2	-38*	-49
CCC(=O)Nc1ccc(-c2nnc3c4ccccc4c(C)nn23)cc1	-7	x	-1	-39*	x
Cc1ccc2sc(N(CCN(C)C)C(=O)c3ccc4ccccc4c3)nc2c1C	-3	3	7	2	7
COC(=O)[C@@H](N)Cc1ccc(O)c(O)c1	-6	1	-2	-53*	-31
CCOC(=O)c1ccccc1NC(=O)CSc1cn(CC(=O)N2CCCCC2)c2ccccc12	-2	x	3	2	x
Cc1ccc(CSc2nnc(-c3cccs3)n2C)cc1	-6	25	0	-40*	5
COC(=O)C(Cc1c[nH]c2ccccc12)NC(=O)CNC(C)=O (stereo not given)	2	5	2	0	-5
CCOC(=O)c1c(C)n(CCNC(C)=O)c2ccc(OC)cc12	-4	-1	0	-3	-9
COCCNC(=O)c1cn(C)c2ccc(S(=O)(=O)N3CCCC3)cc2c1=O	1	0	4	-31*	3
C/C(=N\NC(=O)C(=O)Nc1cccc(C(F)(F)F)c1)c1ccc(Cl)s1	-3	3	7	-39*	0
COC(=O)c1ccc(CNC(=O)c2ccc(NS(=O)(=O)c3ccc4[nH]c(=O)[nH]c4c3)cc2)cc1	-3	0	3	9	1
COc1ccc(CCNC(=O)CCc2c(C)c3cc4c(C)coc4cc3oc2=O)cc1	-1	x	22	-51*	x
O=C(Nc1ccc(N2CCOCC2)cc1)C1CCCCN1S(=O)(=O)c1ccccc1 (stereo not given)	-3	0	5	-32*	4
SMILES	D1 PAM	TRPV1 agonist	D1 ag	D1 antag	TRPV1 potentiator
COc1ccc(S(=O)(=O)c2c(Nc3ccc(C)cc3C)sc(C(=O)c3ccc(F)cc3)c2N)cc1	-3	x	88*	-48*	x
CCN1CCN(c2ccc(NC(=O)c3ccc(F)cc3)cc2Cl)CC1	-17	12	13	-40*	-21
Cc1cccc(-n2cc(-c3ccccc3)c3c(N4CCC(C)CC4)ncnc32)c1	14	x	-1	-7	x
CN(C)CCCN(C(=O)c1ccc(C(=O)c2ccccc2)cc1)c1nc2cc3c(cc2s1)OCO3	3	1	62*	-7	5
COc1ccc(CCNC(=O)CCCCCn2c(=O)[nH]c3cc(OC)c(OC)cc3c2=O)cc1OC	0	x	0	5	x
CCOCC(=O)Nc1ccc(-c2cn3c(C)csc3n2)cc1	2	x	0	-1	x
c1cncc(CNc2ncnc3sc4c(c23)CCC4)c1	-1	1	4	-43*	-7
O=C(NCc1noc2ccccc12)Nc1ccc(F)cc1F	-2	x	1	-16	x
COc1ccccc1NC(=O)/C(C#N)=C/c1ccncc1	-4	0	17	-13	1
O=C(NCc1ccc(F)cc1)C(=O)Nc1ccc2nc3n(c(=O)c2c1)CCCCC3	-2	x	1	-13	x
Oc1ccc(C23CC4CC(CC(C4)C2)C3)cc1O	-4	-1	2	-6	3
Cc1ccc(C)c(N2CCN(CCCNC(=O)c3nnc(Cc4ccc(F)cc4Cl)o3)CC2)c1	-4	x	17	-23	x
CC(C)CCOc1ccc(NC(=O)C2OC3OC(C)(C)OC3C3OC(C)(C)OC23)cc1 (stereo not given)	4	-3	-1	-43*	-15
COc1ccccc1OCC(=O)N(Cc1cccs1)C1CCS(=O)(=O)C1 (stereo not given)	0	x	-1	-42*	x
Cc1cc(NCc2ccc(Cl)cc2)n2cnnc2n1	-2	x	5	-4	x
CCN(CC)S(=O)(=O)c1ccc(C(=O)Nc2ccc(Cc3ccncc3)cc2)cc1	-4	81*	18	-29	2
CCN1CCN(Cc2c(O)ccc3c(C)c(-c4ccccc4)c(=O)oc23)CC1	-3	x	0	-26	x
Cc1ccccc1Cn1c2ccccc2c2cnn(CC(=O)NCCc3ccccc3)c(=O)c21	-3	x	15	7	x
CC(C)(C)NC(=O)CCN(/N=C/c1ccccc1)C1=NS(=O)(=O)c2ccccc21	16	u	2	-4	-17
Cc1cc(O)cc(O)c1C(=O)Cc1ccccc1	-7	0	8	-12	6
O=C1/C(=C/c2cccs2)Sc2ccccc21	1	5	3	-93*	-1
CC(NC(=O)c1cc(-c2ccc(Cl)cc2)on1)c1ccccc1 (stereo not given)	1	x	4	4	x
CCc1ccc(C2=CC(c3c(F)cccc3Cl)n3c(nc4ccccc43)N2)cc1 (stereo not given)	-1	x	39*	-8	x
C=CCNC(=O)c1onc(CSc2ccc(F)cc2)c1C(=O)O	-4	0	-2	-34*	10
CC(c1ccccc1)N1CCC(CNC(=S)Nc2cccc(Cl)c2)C1 (stereo not given)	-4	15	45*	-54*	-12
Cc1ccc(OCC(=O)N(C)CC(=O)N(CC(C)C)c2c(N)n(CC(C)C)c(=O)[nH]c2=O)c(C)c1	-3	9	1	-31*	-5

Screens from PubChem.
